Source: PubChem BioAssay (EPA / NIEHS)
Results filed as inconclusive are left out. Activity calls are given as the source filed them. How the source made its calls: active means hit-call score of the fitted dose curve at least 0.9, where 1 is the maximum; inconclusive means response in the unintended direction; inactive means score below 0.9.

What was measured:
[1] = target: human Protein Phosphatase, Mg2+/Mn2+ Dependent 1A (PPM1A), PPM1A (gene 5494) (UniProt P35813); assay: NVS_ENZ_hPPM1A: NovaScreen (NVS) Enzymatic Assay for human Protein Phosphatase, Mg2+/Mn2+ Dependent 1A (PPM1A) (AID 2283198)
human Protein Phosphatase, Mg2+/Mn2+ Dependent 1A (PPM1A), PPM1A (gene 5494), sequence (P35813 whole entry, looked up): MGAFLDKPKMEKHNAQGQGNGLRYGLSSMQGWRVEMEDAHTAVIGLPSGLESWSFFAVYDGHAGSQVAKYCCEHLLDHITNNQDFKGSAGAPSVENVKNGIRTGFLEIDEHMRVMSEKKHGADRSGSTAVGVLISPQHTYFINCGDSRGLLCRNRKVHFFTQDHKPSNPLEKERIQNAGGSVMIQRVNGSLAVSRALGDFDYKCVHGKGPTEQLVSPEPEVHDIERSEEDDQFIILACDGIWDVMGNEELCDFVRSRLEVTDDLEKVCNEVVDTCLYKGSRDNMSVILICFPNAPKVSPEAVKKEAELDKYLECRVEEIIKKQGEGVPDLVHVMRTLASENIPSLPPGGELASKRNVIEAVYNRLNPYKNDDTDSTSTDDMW
Method: NVS_ENZ_hPPM1A is a biochemical, single-readout assay that uses extracted gene-proteins in a cell-free assay. Measurements were taken 1 hour after chemical dosing in a 384-well plate.NVS_ENZ_hPPM1A is one of one assay component(s) measured or calculated from the NVS_ENZ_hPPM1A assay. It is designed to make measurements of enzyme activity, a form of enzyme reporter, as detected with fluorescence intensity signals by Fluorescence and electrophoretic mobility shift technology.Data from the assay component NVS_ENZ_hPPM1A was analyzed into 1 assay endpoint. This assay endpoint, NVS_ENZ_hPPM1A, was analyzed in the positive analysis fitting direction relative to DMSO as the negative control and baseline of activity. Using a type of enzyme reporter, loss-of-signal activity can be used to understand changes in the enzymatic activity as they relate to the gene PPM1A. Furthermore, this assay endpoint can be referred to as a primary readout, because this assay has produced multiple assay endpoints where this one serves a enzymatic activity function. To generalize the intended target to other relatable targets, this assay endpoint is annotated to the phosphatase intended target family, where the subfamily is serine/threonine phosphatase. […]

[2] = target: Tyrosine-protein phosphatase non-receptor type 14 (Homo sapiens) (UniProt Q15678); assay: NVS_ENZ_hPTPN14: NovaScreen (NVS) Enzymatic Assay for human Protein Tyrosine Phosphatase Non-receptor Type 14 (PTPN14) (AID 2283206)
Tyrosine-protein phosphatase non-receptor type 14 (Homo sapiens), sequence (Q15678 whole entry, looked up): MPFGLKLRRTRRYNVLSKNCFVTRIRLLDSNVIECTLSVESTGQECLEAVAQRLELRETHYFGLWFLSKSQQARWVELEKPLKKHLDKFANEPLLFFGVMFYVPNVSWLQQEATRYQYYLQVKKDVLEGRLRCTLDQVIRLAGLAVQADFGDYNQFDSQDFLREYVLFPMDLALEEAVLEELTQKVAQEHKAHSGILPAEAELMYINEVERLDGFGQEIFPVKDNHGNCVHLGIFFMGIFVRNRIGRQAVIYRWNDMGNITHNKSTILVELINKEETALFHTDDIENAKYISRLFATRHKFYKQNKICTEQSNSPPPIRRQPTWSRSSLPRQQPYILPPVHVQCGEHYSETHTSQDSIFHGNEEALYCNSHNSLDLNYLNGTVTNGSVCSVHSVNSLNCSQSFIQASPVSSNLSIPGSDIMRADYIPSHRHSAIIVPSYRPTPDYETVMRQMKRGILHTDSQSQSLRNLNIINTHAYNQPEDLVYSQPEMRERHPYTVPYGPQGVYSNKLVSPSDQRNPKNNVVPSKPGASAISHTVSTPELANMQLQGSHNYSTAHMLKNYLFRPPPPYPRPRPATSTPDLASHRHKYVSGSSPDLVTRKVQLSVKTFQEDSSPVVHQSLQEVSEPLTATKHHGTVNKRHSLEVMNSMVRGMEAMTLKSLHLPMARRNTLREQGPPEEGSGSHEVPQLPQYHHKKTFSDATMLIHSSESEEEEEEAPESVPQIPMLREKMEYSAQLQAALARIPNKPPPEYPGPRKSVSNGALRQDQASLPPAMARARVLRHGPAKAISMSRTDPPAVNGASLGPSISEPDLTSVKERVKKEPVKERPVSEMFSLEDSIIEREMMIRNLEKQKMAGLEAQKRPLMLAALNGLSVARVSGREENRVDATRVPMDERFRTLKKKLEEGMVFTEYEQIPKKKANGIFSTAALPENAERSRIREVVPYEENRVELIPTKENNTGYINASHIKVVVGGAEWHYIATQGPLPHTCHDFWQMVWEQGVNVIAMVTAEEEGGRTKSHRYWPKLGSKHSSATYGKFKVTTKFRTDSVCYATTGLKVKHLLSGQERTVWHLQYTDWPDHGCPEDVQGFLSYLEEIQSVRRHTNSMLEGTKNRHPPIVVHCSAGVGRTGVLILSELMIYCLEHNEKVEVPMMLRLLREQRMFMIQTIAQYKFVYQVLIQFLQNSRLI
Method: NVS_ENZ_hPTPN14 is a biochemical, single-readout assay that uses extracted gene-proteins in a cell-free assay. Measurements were taken 0.5 hour after chemical dosing in a 384-well plate.NVS_ENZ_hPTPN14 is one of one assay component(s) measured or calculated from the NVS_ENZ_hPTPN14 assay. It is designed to make measurements of enzyme activity, a form of enzyme reporter, as detected with fluorescence intensity signals by Fluorescence and electrophoretic mobility shift technology.Data from the assay component NVS_ENZ_hPTPN14 was analyzed into 1 assay endpoint. This assay endpoint, NVS_ENZ_hPTPN14, was analyzed in the positive analysis fitting direction relative to DMSO as the negative control and baseline of activity. Using a type of enzyme reporter, loss-of-signal activity can be used to understand changes in the enzymatic activity as they relate to the gene PTPN14. Furthermore, this assay endpoint can be referred to as a primary readout, because this assay has produced multiple assay endpoints where this one serves a enzymatic activity function. To generalize the intended target to other relatable targets, this assay endpoint is annotated to the phosphatase intended target family, where the subfamily is non-receptor tyrosine phosphatase. […]

O=S(=O)(O)C(F)(F)C(F)(F)C(F)(F)C(F)(F)C(F)(F)C(F)(F)C(F)(F)C(F)(F)F
outcome [1]: inactive

C[C@H]1[C@H](c2ccc(Cl)cc2)SC(=O)N1C(=O)NC1CCCCC1
outcome [2]: inactive
